The source made the active and inactive calls.

Results on 13 compounds are retold here after PubChem BioAssay.

Assay [1] is described as follows: small molecules captured by biotinylated probe aFSTL3 – biochemical, small-molecule microarray, fluorescence 635/667, stem cell growth factor project, primary screen (AID 1064).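 Also: measures binding of the biotinylated anti-FSTL3 antibody to printed compounds.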 The note with it: higher = more signal.
Assay [2] can be described thus: binders from COS7 lysate, DM2A8 probe, primary screen, torsin A project, cell lysate, small-molecule microarray, fluorescence 635/667 (AID 1065). To be noted: higher = more signal, COS7 lysate expressing mutant human TOR1A.
Assay [3] in a line: small molecules captured by biotinylated probe aFGF2 – biochemical, small-molecule microarray, fluorescence 635/667, stem cell growth factor project, primary screen (AID 1067).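 Also: measures binding of biotinylated aFGF2 protein to printed compounds on slides; z-score merges feature fluorescence and signal-to-noise across triplicate slides.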 To be noted: higher = more signal.
A short description of assay [4]: small molecules captured by biotinylated probe aFGF10 – biochemical, small-molecule microarray, fluorescence 635/667, stem cell growth factor project, primary screen (AID 1071).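 Also: score merges 667 nm spot intensity and signal to noise from triplicate slides.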 The note with it: higher = more signal.
Assay [5] addresses Neurogenic locus notch homolog protein 2 (Homo sapiens) (UniProt Q04721). Description: small molecules binding Notch2 protein – biochemical, small-molecule microarray, 635 nm fluorescence, stem cell growth factors, primary screen (AID 1073). The note with it: higher = more signal.
Assay [6] addresses Pro-neuregulin-1, membrane-bound isoform (Homo sapiens) (UniProt Q02297). In words: small molecules binding neuregulin-1 protein – biochemical, small-molecule microarray, fluorescence 635/667, psychiatric disease protein project, primary screen (AID 1075).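 Also: score combines 667 nm spot fluorescence with signal to noise.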 To be noted: NRG1 binding, 635 nm fluorescence, higher = more signal.
Assay [7] relates to Neuregulin-1 EGF-like domain. Description: small molecules binding NRG1 EGF domain – biochemical, small-molecule microarray, 635 nm fluorescence, primary screen (AID 1081).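 Also: binding of the protein to compounds printed on small-molecule microarray slides.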 To be noted: higher = more signal.
Assay [8] in a line: FRG1 expression reporter modulators in myotubes – cell-based, C2C12 myotubes, firefly/Renilla luciferase, luminescence, FRG1 inhibition for FSHD, primary screen (AID 1084). The note with it: FRG1 promoter luciferase, higher = more signal, called active from +8 up or from −8 down.
Assay [9] is described as follows: small molecules captured by biotinylated probe aFST – biochemical, small-molecule microarray, fluorescence 635/667, stem cell growth factor project, primary screen (AID 1086).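 Also: score merges 667 nm fluorescence with signal-to-noise of each printed compound spot.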 To be noted: higher = more signal.
A short description of assay [10]: binders of probe aHhip on microarray, primary screen, stem cell growth factor project, biochemical, small-molecule microarray, fluorescence 635/667 (AID 1087).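 Also: score merges spot fluorescence at 667nm with spot signal to noise ratio.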 The note with it: higher = more signal.

Sequence of Pro-neuregulin-1, membrane-bound isoform (Homo sapiens) (Q02297 whole entry, looked up, the tested form may be a part, canonical isoform): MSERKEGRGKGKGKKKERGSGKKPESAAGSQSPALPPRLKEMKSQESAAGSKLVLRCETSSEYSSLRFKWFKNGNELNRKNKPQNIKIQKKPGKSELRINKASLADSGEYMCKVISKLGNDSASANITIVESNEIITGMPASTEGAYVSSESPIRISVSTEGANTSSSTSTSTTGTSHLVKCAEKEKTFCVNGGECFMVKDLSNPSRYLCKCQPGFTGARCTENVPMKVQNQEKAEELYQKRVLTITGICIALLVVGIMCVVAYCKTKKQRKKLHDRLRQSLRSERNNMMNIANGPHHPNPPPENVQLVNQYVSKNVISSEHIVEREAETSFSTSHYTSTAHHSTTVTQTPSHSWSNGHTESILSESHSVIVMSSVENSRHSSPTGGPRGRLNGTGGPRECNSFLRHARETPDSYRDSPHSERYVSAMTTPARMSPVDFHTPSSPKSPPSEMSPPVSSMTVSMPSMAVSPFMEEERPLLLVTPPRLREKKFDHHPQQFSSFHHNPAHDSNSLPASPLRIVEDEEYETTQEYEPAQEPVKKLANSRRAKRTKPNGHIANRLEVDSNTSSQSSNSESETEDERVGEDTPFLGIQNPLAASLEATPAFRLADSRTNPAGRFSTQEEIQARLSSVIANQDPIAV
Sequence of Neurogenic locus notch homolog protein 2 (Homo sapiens) (Q04721 whole entry, looked up, canonical isoform): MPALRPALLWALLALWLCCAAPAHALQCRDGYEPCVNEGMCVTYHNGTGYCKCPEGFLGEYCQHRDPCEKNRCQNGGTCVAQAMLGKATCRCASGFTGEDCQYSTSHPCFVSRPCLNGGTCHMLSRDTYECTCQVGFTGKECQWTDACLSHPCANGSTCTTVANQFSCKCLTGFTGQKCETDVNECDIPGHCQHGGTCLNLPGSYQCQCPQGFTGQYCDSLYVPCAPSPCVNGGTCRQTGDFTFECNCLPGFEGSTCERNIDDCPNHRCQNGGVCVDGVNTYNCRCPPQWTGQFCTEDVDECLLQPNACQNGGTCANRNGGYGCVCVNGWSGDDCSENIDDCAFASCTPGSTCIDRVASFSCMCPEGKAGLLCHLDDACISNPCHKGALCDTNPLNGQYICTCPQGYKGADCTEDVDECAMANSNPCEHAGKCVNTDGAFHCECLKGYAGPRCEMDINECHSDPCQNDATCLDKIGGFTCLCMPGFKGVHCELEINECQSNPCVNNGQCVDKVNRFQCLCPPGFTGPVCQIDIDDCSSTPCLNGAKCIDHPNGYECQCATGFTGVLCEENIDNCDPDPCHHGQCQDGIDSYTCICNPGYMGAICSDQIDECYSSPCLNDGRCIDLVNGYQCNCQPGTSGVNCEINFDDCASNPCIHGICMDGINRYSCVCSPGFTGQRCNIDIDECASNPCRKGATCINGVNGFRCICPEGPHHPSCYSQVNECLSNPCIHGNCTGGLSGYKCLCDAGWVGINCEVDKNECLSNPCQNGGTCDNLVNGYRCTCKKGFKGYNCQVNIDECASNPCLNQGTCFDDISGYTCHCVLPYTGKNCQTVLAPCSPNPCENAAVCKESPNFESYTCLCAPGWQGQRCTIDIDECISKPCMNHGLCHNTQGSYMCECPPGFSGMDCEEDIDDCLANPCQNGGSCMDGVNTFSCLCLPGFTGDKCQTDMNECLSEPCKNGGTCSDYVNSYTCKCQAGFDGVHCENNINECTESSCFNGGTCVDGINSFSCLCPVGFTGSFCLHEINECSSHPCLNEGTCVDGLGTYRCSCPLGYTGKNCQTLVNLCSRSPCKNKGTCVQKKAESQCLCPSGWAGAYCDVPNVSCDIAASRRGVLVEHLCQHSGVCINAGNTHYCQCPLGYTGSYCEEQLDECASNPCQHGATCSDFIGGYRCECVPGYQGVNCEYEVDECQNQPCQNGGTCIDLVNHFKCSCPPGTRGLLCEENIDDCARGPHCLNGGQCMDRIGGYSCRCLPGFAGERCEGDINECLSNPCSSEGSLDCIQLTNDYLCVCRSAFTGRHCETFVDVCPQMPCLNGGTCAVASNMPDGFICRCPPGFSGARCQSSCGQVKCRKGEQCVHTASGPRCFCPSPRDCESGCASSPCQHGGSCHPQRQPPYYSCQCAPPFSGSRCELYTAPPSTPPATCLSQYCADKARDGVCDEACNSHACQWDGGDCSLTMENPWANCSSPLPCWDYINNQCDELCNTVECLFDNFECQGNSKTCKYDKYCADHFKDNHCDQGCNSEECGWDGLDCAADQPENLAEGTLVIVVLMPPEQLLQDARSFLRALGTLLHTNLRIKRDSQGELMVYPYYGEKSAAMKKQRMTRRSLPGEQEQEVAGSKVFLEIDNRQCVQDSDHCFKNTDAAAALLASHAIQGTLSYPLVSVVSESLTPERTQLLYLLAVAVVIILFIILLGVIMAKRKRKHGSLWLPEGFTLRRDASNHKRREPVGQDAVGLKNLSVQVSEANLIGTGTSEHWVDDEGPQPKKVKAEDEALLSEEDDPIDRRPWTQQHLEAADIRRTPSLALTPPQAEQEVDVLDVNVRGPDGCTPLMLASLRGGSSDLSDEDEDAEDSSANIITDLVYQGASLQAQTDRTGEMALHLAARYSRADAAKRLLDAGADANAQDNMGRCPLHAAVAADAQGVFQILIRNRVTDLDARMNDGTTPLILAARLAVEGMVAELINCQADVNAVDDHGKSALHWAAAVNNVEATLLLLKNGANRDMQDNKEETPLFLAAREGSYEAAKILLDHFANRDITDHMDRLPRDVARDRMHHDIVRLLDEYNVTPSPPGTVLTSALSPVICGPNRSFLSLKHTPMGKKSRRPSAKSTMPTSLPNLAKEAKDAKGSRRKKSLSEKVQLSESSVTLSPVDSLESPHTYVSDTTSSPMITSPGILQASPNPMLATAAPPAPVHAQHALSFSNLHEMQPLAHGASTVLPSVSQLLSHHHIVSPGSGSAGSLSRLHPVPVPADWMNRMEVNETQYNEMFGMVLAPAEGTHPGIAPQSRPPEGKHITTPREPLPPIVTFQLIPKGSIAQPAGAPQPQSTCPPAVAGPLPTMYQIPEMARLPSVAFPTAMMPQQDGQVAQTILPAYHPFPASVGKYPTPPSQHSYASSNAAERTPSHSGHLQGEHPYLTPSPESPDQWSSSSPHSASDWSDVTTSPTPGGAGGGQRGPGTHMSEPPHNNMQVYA

On to `COC(=O)C(CC#Cc1ccc2c(c1)[C@]1(C(=O)N2)[C@H](C(=O)O)[C@H]2C(=O)O[C@H](c3ccccc3)[C@H](c3ccccc3)N2[C@@H]1c1ccc(O)cc1)C(=O)OC`, for which the composite z-score was 0.43 in assay [1]; 0.108 in assay [2]; -0.0973 in [3]; 0.528 in [4]; -0.806 in assay [5]; 1.42 in assay [6]. For the same compound, the values for the composite z-score in assay [7], in [9] and in assay [10] were 1.23, -0.384 and -0.236, respectively. Further, in [8], the z-score is 1.34 (inactive).
As for `COc1ccc(CCN2C(=O)[C@@]3(c4ccc([N+](=O)[O-])cc4)CC(=O)N(C4CCCCC4)[C@@H]3c3ccc(CO)cc32)cc1`, the composite z-score is -0.126 in assay [1]; 0.0269 in [2]; -0.148 in assay [3]; -0.0632 in assay [4]; -0.0731 in [5]; 0.0125 in [6]. Besides, the composite z-score is 1.46 in [7], -0.135 in assay [9] and -0.0994 in assay [10]. Also, the z-score in [8] was 0.912 (inactive).
In the case of `COCCOC(=O)N1C(=O)[C@@]2(c3cc(C#CCCO)ccc31)[C@H](C(=O)N1CCc3cc(OC)c(OC)cc3C1)[C@H]1C(=O)O[C@H](c3ccccc3)[C@H](c3ccccc3)N1[C@@H]2c1ccc(O)cc1`, the composite z-score in assay [1] was -0.239; in assay [2], 0.761; in assay [3], 0.0106; in assay [4], 0.393; in assay [5] it was 1.15; in [6], 1.46. Further, the values for the composite z-score in assay [7], in assay [9] and in assay [10] were 1.32, 0.239 and -0.0645, respectively. Besides, in [8], the z-score was 0.897 (inactive).
`CCCCCN1CC=CC23O[C@@H]4/C=C\CCCOC(=O)C4[C@H]2C(=O)N(CCCO)[C@@H]3C1=O` (stereo not given in full): the composite z-score in assay [1] is -0.181; in [2], 1.14; in assay [3] it was -0.156; in assay [4], 0.116; in [5] it was -0.573; in assay [6], 0.753. The composite z-score in [7] is 1.47; in assay [9], -0.533; in [10], -0.11. Moreover, the z-score in assay [8] was -0.16 (inactive).
Consider `C=CCC(OC(C)=O)[C@@H]1[C@@H](N(Cc2cccc3ccccc23)C(=O)c2ccc(-c3ccccc3)cc2)c2cc(OCCCO)ccc2N1C(=O)Cc1ccc(OC)cc1` (stereo not given in full), for which the composite z-score in assay [1] was -0.184; in assay [2], 0.419; in assay [3] it was -0.061; in [4], 0.151; in assay [5], -0.131; in assay [6] it was 0.0521. Besides, the composite z-score in assay [7] was 0.138; in assay [9], -0.0107; in assay [10] it was -0.0618. The z-score in [8] was 0.61 (inactive).
On to `CCOC(=O)C[C@H]1[C@H](OC(=O)c2cc3ccccc3oc2=O)[C@@H](NC(=O)C2CCCCC2)c2cc(OCCCO)ccc2N1C(=O)c1ccccc1`, for which the composite z-score in assay [1] was -0.565; in assay [2], 0.0071; in assay [3], -0.121; in assay [4], 0.642; in assay [5], 1.29; in assay [6], 0.0246. Moreover, the composite z-score was 0.863 in assay [7], 0.564 in assay [9] and -0.0618 in [10]. For the same compound, the z-score in [8] is 0.0161 (inactive).
In the case of `CC(C)(C)OC(=O)CC[C@]12N=C(c3ccc(OCCCO)cc3)O[C@H]1c1ccccc1N(CCS(=O)(=O)c1ccccc1)C2=O`, the composite z-score in [1] was 0.144; in assay [2] it was 0.433; in [3] it was -0.0024; in [4], 0.137; in assay [5] it was 1.42; in assay [6], 0.882. For the same compound, the composite z-score in assay [7] was found to be 1.26; in assay [9] it was 0.682; in assay [10], 0.0139. In addition, the z-score in assay [8] is 0.281 (inactive).
For the compound `O=C(NCC(F)(F)F)[C@@H]1c2ccccc2C(=O)N(C2CCCCC2)[C@H]1c1ccc(CO)cc1`, the composite z-score is -0.176 in [1]; -0.527 in assay [2]; -0.116 in assay [3]; 0.0931 in assay [4]; 0.154 in assay [5]; 1.61 in assay [6]. In addition, the figures for the composite z-score in assay [7], in assay [9] and in assay [10] were 0.611, 0.249 and 0.0505, respectively. Besides, the z-score in [8] is -1.46 (inactive).
With `COCCCN1C(=O)[C@@]2(Cc3ccccc31)c1ccccc1C(=O)N(Cc1ccccc1C(F)(F)F)[C@H]2c1ccc(CO)cc1`, the composite z-score in [1] was -0.774; in assay [2], 0.356; in assay [3], -0.123; in [4], -0.179; in assay [5], -0.16; in assay [6] it was -0.0485. The figures for the composite z-score in assay [7], in assay [9] and in assay [10] were 0.848, 0.222 and -0.526, respectively. Further, in assay [8], the z-score is -0.0864 (inactive).
Take `NCCCCCNC(=O)[C@@H]1C[C@@H]2C(=O)N[C@@H](Cc3ccccc3)C(=O)N2[C@@H]1c1cccc(OCCO)c1`: the composite z-score was 0.185 in [1]; 0.291 in [2]; -0.107 in assay [3]; 0.106 in assay [4]; 0.514 in [5]; 1.32 in assay [6]. For the same compound, the composite z-score in assay [7] was 1.08; in assay [9] it was -0.122; in assay [10], -0.0645. In addition, the z-score in assay [8] was 1.39 (inactive).
In the case of `O=C1[C@H]2C=C(Br)[C@H](C[C@@H]2c2ccccc2)[C@@]12CO2`, the composite z-score is -0.357 in assay [1]; 0.324 in assay [2]; -0.0265 in [3]; 0.328 in assay [4]; 0.299 in [5]; -0.406 in [6]. In addition, the results for the composite z-score in [7], in [9] and in assay [10] were 0.57, 0.0322 and -0.0645, respectively. The z-score in assay [8] is 1.36 (inactive).
Take `C=C(COC)/C(=C/C[C@@H](OC(C)=O)c1ccc(OCCO)cc1)c1cc(C(=O)OC)ccc1OC`: the composite z-score in [1] was -0.524; in assay [2] it was 0.118; in assay [3], -0.0316; in [4], 0.872; in assay [5], 0.62; in assay [6], 0.67. For the same compound, the composite z-score in assay [7] is 0.705; in assay [9] it was 0.627; in assay [10], 0.107. The z-score in assay [8] is 0.296 (inactive).
For `CC(C)c1ccc(NN2C(C(O)c3cc(C(F)(F)F)cc(C(F)(F)F)c3)C=CC3C(=O)N(c4ccccc4)C(=O)C32)cc1` (stereo not given), the composite z-score in [1] was 0.43; in [2], -0.165; in [3], -0.0165; in [4] it was 0.13; in assay [5], 1.24; in assay [6] it was 1.69. In addition, the results for the composite z-score in assay [7], in [9] and in assay [10] were 1.28, 0.273 and 0.213, respectively. Besides, the z-score in [8] was 0.0782 (inactive).
